Screening results from PubChem.
Compounds with a hit are over-represented: about 5% of the library has one in this group of screens.
TSHR ag: agonists of human thyroid stimulating hormone receptor. P16473. HEK293-CNG-TSHR cells (CNG channel as cAMP sensor), membrane potential dye, cAMP. Potency, µM (top dose mostly 57.1 µM), inactives show at the top dose activation, usual class: activators. actives 0.48% (n = 73,000). AID 926; active means well fitted activation curve with a large enough effect in the main read-out, with a control signal flat, not every such curve was filed as active; inconclusive means small, poorly fitted or top-dose-only effect, or a change in a side signal; inactive means no such curve, though single readings can be large or run the other way; % of control where 0% means no effect;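 further: the control signal comes from parental cells without the receptor; potency means the concentration at half of the fitted maximal effect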
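cAMP rise detected as CNG-channel membrane depolarization by fluorescent dye (emission 590 nm), 30 min after compound, following 60 min dye loading containing 100 uM RO 20-1724 at room temperature. Cells: TSHR/CNG HEK 293, with parental CNG HEK 293 as control.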
USP2a inh: blocks human ubiquitin-specific protease USP2a | O75604 | USP2a enzymatic assay, qHTS inhibition | Potency, µM (titrated, usually from 38.3 µM), for inactives: at the highest dose activity change, negative = inhibition, usual class: inhibitors | actives 0.1% (n = 60,000) | AID 927; further: potency means the concentration at half of the fitted maximal effect; nearly all actives have a fitted effect of over 60% in size
Target sequence (O75604 whole entry, looked up): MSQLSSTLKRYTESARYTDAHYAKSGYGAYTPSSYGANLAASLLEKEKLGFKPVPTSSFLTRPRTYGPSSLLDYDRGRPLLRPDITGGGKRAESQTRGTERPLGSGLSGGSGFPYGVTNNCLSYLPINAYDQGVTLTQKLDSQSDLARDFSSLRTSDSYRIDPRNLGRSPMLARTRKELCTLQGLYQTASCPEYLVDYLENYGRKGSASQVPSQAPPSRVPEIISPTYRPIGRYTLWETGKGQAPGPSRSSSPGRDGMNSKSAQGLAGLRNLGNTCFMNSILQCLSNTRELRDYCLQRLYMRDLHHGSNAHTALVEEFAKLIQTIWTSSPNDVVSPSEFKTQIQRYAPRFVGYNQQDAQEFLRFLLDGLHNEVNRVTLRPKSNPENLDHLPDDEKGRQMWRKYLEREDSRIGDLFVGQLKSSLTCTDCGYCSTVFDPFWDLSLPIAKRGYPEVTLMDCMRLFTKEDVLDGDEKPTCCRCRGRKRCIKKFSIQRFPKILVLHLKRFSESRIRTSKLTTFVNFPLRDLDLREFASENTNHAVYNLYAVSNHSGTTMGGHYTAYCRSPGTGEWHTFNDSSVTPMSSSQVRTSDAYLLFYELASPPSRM
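Inhibition is measured in a cell-free coupled assay with 20 nM USP2 core, 20 nM Ub-PLA2 and 20 uM NBD C6-HPC, 2.5 h incubation. Activity normalized to NEM control.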
CRE-bla Fsk: modulators of forskolin-stimulated CRE signaling in CHO cells. Potency, µM (highest dose often 38.2 µM), without a hit: top-dose activity change, negative = inhibition, actives largely listed as activators. actives 2.5% (n = 71,000). CHO CRE-bla reporter (cAMP response element driving beta-lactamase), forskolin EC10, beta-lactamase ratio; active means well fitted activation curve with a large enough effect in the signal ratio, with a control signal flat, not every such curve was filed as active; inconclusive means small, poorly fitted or top-dose-only effect, or effect the other way, or a change in a side signal; the % refers to the signal ratio; further: potency means the concentration at half of the fitted maximal effect; % of control where 0% means no effect
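AC50 values, positive or negative, reflect shifts in EC10 NKH 477-induced CRE-bla reporter activity in CHO cells. Incubation lasted 3 h at 37 °C before CCF4 substrate (2 h, room temperature) and ratiometric 460/530 nm reading.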
Casp7 inh: caspase-7 (human) inhibition, allosteric or competitive; recombinant caspase-7, Ac-DEVD-AFC fluorescence rate; actives 0.02% (n = 75,000); P55210; Potency, µM (doses to about 57.5 µM), inactives show at the highest dose activity change, negative = inhibition, hits mostly inhibitors; active means well fitted inhibition curve with a large enough effect in the main read-out, with a control signal flat, not every such curve was filed as active; inconclusive means small, poorly fitted or top-dose-only effect, or a change in a side signal; further: potency means the concentration at half of the fitted maximal effect; % of control where 0% means no effect
HEK293 cAMP ctrl: raises cAMP in parental HEK293 cells, TSHR agonist counter-screen | parental HEK293 CNG cAMP sensor, membrane potential fluorescence | Potency, µM (series often up to 57.1 µM), for the others: at the highest dose activation, usual class: activators | actives 2.5% (n = 73,000) | AID 938; further: potency means the concentration at half of the fitted maximal effect; % of control where 0% means no effect; nearly all actives have a fitted effect of over 55% in size
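Parental HEK 293 cells stably expressing a modified CNG channel (no TSHR) report cAMP rise as membrane depolarization. Membrane potential dye with 100 uM RO 20-1724 was loaded for 60 min at room temperature, then compound added for 30 min; fluorescence read at 590 nm.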
Casp1 inh: allosteric or competitive inhibitors of human caspase-1 | Caspase-1 enzyme, Ac-WEHD-AFC fluorogenic rate | Potency, µM (series often up to 57.5 µM), without a hit: at the highest dose activity change, negative = inhibition, actives largely listed as inhibitors | actives 0.03% (n = 75,000) | AID 900;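 further: potency means the concentration at half of the fitted maximal effect; plate controls were vehicle for no effect and no substrate for full effect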
CHO via 24h: reduces CRE-bla CHO cell viability after 24 hours. shares compounds with CRE-bla Fsk. CRE-bla CHO viability, ATP luminescence, 24 h. activity, negative = viability loss, % at 46.1 µM. 120 tested, under 10 active
CHO via 40h: cytotoxicity in CRE-bla CHO cells at 40 h; CRE-bla CHO viability, ATP luminescence, 40 h; Potency, µM, for inactives: max response, usual class: inhibitors; shares compounds with CRE-bla Fsk; 120 tested, under 10 active
CRE-luc potent: confirmation of CRE signaling potentiators in HEK293 CREB reporter cells; Potency, µM (top dose mostly 38.3 µM), inactives show at the top dose activity, positive = activation, most hits filed as activators; HEK293 CRE-luc2P, NKH477 EC10 potentiation, luminescence, 4 h; AID 907; shares compounds with CRE-bla Fsk; actives 80% (n = 120)
parental cAMP: TSHR-independent cAMP elevation, counter-screen; AID 953; activity change, negative = inhibition, % at 32.9 µM; shares compounds with TSHR ag; parental HEK293 CNG biosensor, cAMP membrane potential fluorescence; 150 tested, under 10 active
Numbers without * were called inactive; ? = inconclusive; · = no result shown; [ ] = remark or other dose. Unless noted, the call rests on the fitted dose curve; in most records, active means well fitted curve in the direction sought with a large enough effect; inconclusive means small, poorly fitted or top-dose-only effect, or another doubt; inactive means no such curve, though single readings can be large; an effect the other way counts as inactive or inconclusive.

SMILES	TSHR ag	USP2a inh	CRE-bla Fsk	Casp7 inh	HEK293 cAMP ctrl	Casp1 inh	CHO via 24h	CHO via 40h	CRE-luc potent	others
CC(C)C(=O)N1CCN(CCN=Cc2c(O)n(C)c(=O)n(C)c2=O)CC1	·	·	·	·	·	·	0	-4%	-1%
CN(C)C=C1C(=O)N(C2CCCCC2)C(=O)N(C2CCCCC2)C1=O	-1%	·	-10%	4%	9%	0%	-28	?	?
Cn1cc(C(=O)N2CCC3(CC2)OCCO3)c2c3ccccc3n(C)c2c1=O	1%	-6%	?	-1%	10%	-1%	·	·	·
CN(C)c1ccc(CN2CC=C(c3ccc(F)cc3)CC2)cc1	-9%	-1%	-8%	-1%	-9%	-2%	·	·	·	parental cAMP=6[25.6 µM]
CN(C)CCCc1c[nH]c2ccccc12	2%[11.4 µM]	·	-6%[7.6 µM]	1%[11.5 µM]	1%[11.4 µM]	2%[11.5 µM]	·	·	·
C[C@H](CN(C)C)C(C#N)(c1ccccc1)c1ccccc1	1%[11.4 µM]	·	5%[7.6 µM]	0%[11.5 µM]	-4%[11.4 µM]	-1%[11.5 µM]	·	·	·
CC(C)CNCCc1ccccn1	1%[11.4 µM]	·	-8%[7.6 µM]	1%[11.5 µM]	0%[11.4 µM]	-4%[11.5 µM]	·	·	·
COc1cc2c(c(OC)c1OC)-c1ccc(OC)c(=O)cc1[C@@H](NC(C)=O)CC2	?	-4%	1.3µM*	1%	1%	?	-19	-11%	?
O=c1[nH]c(=O)n(Cc2ccco2)c(O)c1C=NC1CC1	·	-7%	14%	-1%	8%	-1%	·	·	·	parental cAMP=5
CCc1ccccc1NC(=O)CSc1nnc([C@@H](N)Cc2c[nH]c3ccccc23)o1	16%	30%	-3%	-3%	-4%	-4%	·	·	·
COc1ccc(Cl)cc1NC(=O)CSc1ncnc2c1oc1ccccc12	22%	2%	0.1µM*	0%	10%	2%	-8	-13%	1.3µM*
Cn1c(C(=O)N2CCC3(CC2)OCCO3)cc2c(=O)n(C)c3ccccc3c21	·	6%	?	-1%	-9%	-2%	-7	-7%	14µM*
CN(C)c1ccc(Cc2ccc(N(C)C)cc2)cc1	?	·	-6%	-3%	-33%	-6%	·	·	·
O=C1N[C@@]2(CN3CCC2CC3)C(=O)N1CN(Cc1ccccc1)c1ccccc1	-6%[11.4 µM]	·	-4%[7.6 µM]	-2%[11.5 µM]	-13%[11.4 µM]	-2%[11.5 µM]	·	·	·
CC(C)C[C@H](NP(=O)(O)O[C@@H]1O[C@@H](C)[C@@H](O)[C@@H](O)[C@H]1O)C(=O)N[C@@H](Cc1c[nH]c2ccccc12)C(=O)O	2%	2%	-3%	1%	-3%	-1%	·	·	·
